In the library only some 8.1% were active in any assay of this set; here they are far more common.
ClpP mod: qHTS Assay for Activators of ClpP. ATP-dependent Clp protease proteolytic subunit (Bacillus subtilis (strain 168)), P80244. Potency, µM (titrated, usually from 57.5 µM), for the others: at the highest dose activity change, negative = active. 1.9% of 340,000 active. purified B. subtilis ClpP, FRET peptide cleavage, 20 min; active = well fitted falling curve with a large enough effect; inconclusive = small, poorly fitted or top-dose-only effect; inactive = no such curve, though single readings can be large or run the other way; note: the source files actives as falling curves though it sought activators and does not explain the sign; nearly all actives have a fitted effect of over 65% in size
Target sequence (P80244 whole entry, looked up): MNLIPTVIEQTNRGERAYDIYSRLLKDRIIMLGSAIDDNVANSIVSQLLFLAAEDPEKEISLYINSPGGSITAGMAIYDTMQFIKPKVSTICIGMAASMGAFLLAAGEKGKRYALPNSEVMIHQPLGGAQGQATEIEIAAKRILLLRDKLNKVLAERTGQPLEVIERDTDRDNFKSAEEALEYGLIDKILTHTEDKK
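ClpP 10 microg/mL final, pH 8 Tris/KCl buffer with BSA, glycerol, Tween-20; compound pinned in; FRET-FV substrate; RT 20 min; Ex320/Em430; ΔFRET vs ADEP 5.8 microM, DMSO, no enzyme.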
Gal4-VP16 FLuc: inhibits Gal4-VP16 luciferase reporter, ROR gamma counter-screen | Drosophila S2 Gal4-VP16 UAS-luciferase, luminescence, 20 h | Potency, µM (series often up to 53.6 µM), inactives show at the highest dose activity, negative = inhibition, actives largely listed as inhibitors | 3.5% of 310,000 active;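 note: Gal4-VP16 expression switched on by copper sulfate through the metallothionein promoter; % is set by controls: 0 for no effect and ±100 for the full control effect; nearly all actives have a fitted effect of over 50% in size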
Epigenetic derep: derepresses silenced GFP reporter in murine cells; murine LDR cells, GFP reporter derepression, 30 h; Potency, µM (doses to about 53.9 µM), without a hit: at the top dose GFP activation, most hits filed as activators; 0.2% of 280,000 active; note: % of control where 0% means no effect; nearly all actives have a fitted effect of over 60% in size
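Reporter derepression read as number of fluorescent GFP-positive objects, 20-120 um in size, counted by laser-scanning cytometer. Mouse LDR line with an epigenetically silenced CMV-GFP locus; compound incubation 30 h, 37 C.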
PINK1 expr mod: changes PINK1 expression; AID 624263; PINK1 immunofluorescence, high-content cytometry, 24 h; Potency, µM (top dose mostly 76.6 µM), for the others: at the top dose activation (PINK1 increase), actives largely listed as activators; 0.2% of 410,000 active; active = well fitted activation curve with a large enough effect; inconclusive = small, poorly fitted or top-dose-only effect; cell line not stated here; note: % of control where 0% means no effect; nearly all actives have a fitted effect of over 65% in size
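Fluorescence from anti-PINK1 antibody, together with nuclear and cell stains, was scanned on a laser-scanning cytometer. Before staining, stable-line cells were incubated 24 hours with compounds at 5 concentrations; primary antibody 12 h at 10 degrees C.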
RORgamma inh: blocks mouse ROR gamma transcriptional activity; P51450; Drosophila S2 Gal4-RORgamma UAS-luciferase reporter, 20 h; Potency, µM (highest dose often 53.6 µM), inactives show at the top dose activity change, negative = inhibition, usual class: inhibitors; 5.4% of 310,000 active; AID 2551; note: % is set by controls: 0 for no effect and ±100 for the full control effect; nearly all actives have a fitted effect of over 60% in size
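A Gal4/UAS one-hybrid system in insect cells: metallothionein-promoter Gal4–ROR gamma fusion plus Photinus luciferase reporter. Copper sulfate 700 uM final, 20 hr ambient incubation, luminescent detection after 10 min with reagent.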
Sfp PPTase inh: Sfp phosphopantetheinyl transferase inhibition; 3.5% of 310,000 active; Biochemical Sfp PPTase activity, qHTS; Potency, µM, for inactives: largest response in the series, negative = inhibition, hits mostly inhibitors; Q9F4F7;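 note: the enzyme is Sfp with the accession as filed and its product quenches rhodamine fluorescence; 0% = enzyme reaction without inhibitor and -100% = no enzyme wells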
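Step 1, compound plus 15 nM Sfp-PPTase, 15 min, room temperature. Step 2, add rhodamine-CoA (5 uM) and BHQ-2-YbbR (12.5 uM). Step 3, read 525/598 nm fluorescence at 0 and 30 min.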
* = called active by the depositor; [ ] = another dose, or the depositor's remark. Unless noted, calls come from the whole dose curve; as a rule, active = well fitted curve in the direction sought with a large enough effect; inconclusive = small, poorly fitted or top-dose-only effect, or another doubt; inactive = no such curve, though single readings can be large; an effect the other way counts as inactive or inconclusive. Potency is the fitted concentration of half-maximal effect.

For O=C(COc1ccccc1)Nc1nnc(-c2ccccc2)o1 the results were ClpP mod -5%, Gal4-VP16 FLuc 10µM*, Epigenetic derep 0%, PINK1 expr mod 0%, RORgamma inh 10µM* and Sfp PPTase inh 20%.
For OC1=C(O)c2nc3ccccc3nc21 the results were ClpP mod -2%, Gal4-VP16 FLuc 0%, Epigenetic derep -1%, PINK1 expr mod -1%[38.3 µM], RORgamma inh 21% and Sfp PPTase inh -7%.
For CCOc1cccc(C(=O)NC(=S)Nc2ccc(N3CCN(CC)CC3)cc2)c1 the results were Gal4-VP16 FLuc inconclusive, Epigenetic derep 4%, PINK1 expr mod -1%, RORgamma inh 11µM* and Sfp PPTase inh -6%.
Screening COc1cc(CNn2c(C)n[nH]c2=S)cc(Cl)c1OCc1ccc(F)cc1 returned ClpP mod 0%, Gal4-VP16 FLuc inconclusive, Epigenetic derep 0%, RORgamma inh inconclusive and Sfp PPTase inh -26%.
For Cc1cccn2c(=O)c(C(=O)N3CCN(c4ccccc4F)CC3)cnc12 the results were ClpP mod -5%, Epigenetic derep 1% and PINK1 expr mod 0%.
Screening O=C(O)c1cc(-c2ccc(C(F)(F)F)cc2)nc2n[nH]c(-c3ccccc3)c12 returned ClpP mod inconclusive, Epigenetic derep 0% and PINK1 expr mod 0%.
For O=C(NO)c1ccccc1 the results were Gal4-VP16 FLuc 2% and RORgamma inh -11%.
`CCN(CC)CCNC(=O)c1ccc2nc(CCc3ccccc3)oc2c1` gave ClpP mod 2%, Epigenetic derep -2% and PINK1 expr mod 0%.
Screening Cc1ccc(N(Cc2cccs2)C(=O)c2ccc(Br)o2)cc1 returned ClpP mod 1%, Epigenetic derep -3% and PINK1 expr mod 0%.
Screening CCOC(=O)c1ccc(NC(=S)NCCc2ccccc2)cc1 returned ClpP mod -12%, Gal4-VP16 FLuc inconclusive, Epigenetic derep 0%, PINK1 expr mod -1%, RORgamma inh 8.9µM* and Sfp PPTase inh 7%.
`Cc1cc(/C=N/NC(=O)c2c(Br)cnn2C)c(C)n1-c1cccc(Br)c1` gave ClpP mod -17%, Gal4-VP16 FLuc 7.1µM*, Epigenetic derep -8%, PINK1 expr mod 16%, RORgamma inh 6.3µM* and Sfp PPTase inh 2%.
For CC1CCN(C(=O)CSc2nc(N)c3c4c(sc3n2)CN(C)CC4)CC1 the results were ClpP mod 28µM*, Gal4-VP16 FLuc -3%, Epigenetic derep -6%, PINK1 expr mod 1%, RORgamma inh 2% and Sfp PPTase inh 21%.
For COc1ccc(-c2cc(C(=O)Nc3c(C(=O)c4ccc(C)cc4)oc4ccccc34)no2)cc1 the results were ClpP mod 1%, Epigenetic derep -2% and PINK1 expr mod 1%.
For Cc1ccccc1N1C(=O)CC(Sc2nnc(-c3ccccc3)o2)C1=O (stereo not drawn) the results were ClpP mod 12%, Gal4-VP16 FLuc 4µM*, Epigenetic derep inconclusive, PINK1 expr mod 2%, RORgamma inh 3.2µM* and Sfp PPTase inh 10µM*.
COc1ccc(OC)c2c(C)cc(C)nc12 was read as ClpP mod -2%, Gal4-VP16 FLuc -1%, Epigenetic derep 0%, PINK1 expr mod 4%, RORgamma inh 13µM* and Sfp PPTase inh 4%.
For CC(=O)NCCNc1ncnc2ccc(-c3ccccc3C)cc12 the results were Gal4-VP16 FLuc -9%, PINK1 expr mod 1%, RORgamma inh 3% and Sfp PPTase inh 12%.
CCOC(=O)N1CCN(C2=C(NS(=O)(=O)c3ccc(C)cc3)C(=O)c3ccccc3C2=O)CC1 was read as ClpP mod 15%, Gal4-VP16 FLuc -2%, PINK1 expr mod 2%, RORgamma inh -7% and Sfp PPTase inh 79µM*.
Screening Cc1ccc(N2NC(=O)/C(=C/c3ccc(-c4ccc(Cl)c(C(=O)O)c4)o3)C2=O)cc1 returned Gal4-VP16 FLuc 6%, Epigenetic derep -1%, PINK1 expr mod -1%, RORgamma inh -1% and Sfp PPTase inh 0%.
